In PubChem BioAssay (EPA / NIEHS) one finds outcome and AC50 data, which are given here for four molecules.

Results filed as inconclusive are left out. The source made the active and inactive calls. The calls were made as follows, unless noted: active = hit-call score of the fitted dose curve at least 0.9, where 1 is the maximum; inactive = score below 0.9.

The nature of assay [1]: ACEA_ER_80hr: ACEA Biosciences xCELLigence Real-Time Cell Analysis on Estrogen Receptor Agonism for Proliferation (AID 2282667; active = hit-call score of the fitted dose curve at least 0.9, where 1 is the maximum). To be noted: T47D proliferation, impedance (xCELLigence), 80 h. The method in brief: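 Real-time electrical impedance tracked growth of the human breast line T47D, with the 80 h post-dosing value used. Dosing spanned eight 1:4 steps down from a 100 uM final top concentration, run in duplicate.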

A short description of assay [2]: ATG_CRE_CIS: Attagene CIS-FACTORIAL HepG2 Assay for human cAMP Responsive Element (CRE) binding protein 3 (AID 2282926). To be noted: HepG2 CRE cis-reporter, Attagene multiplexed mRNA; actives raise or lower the signal. The method in brief:
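Assay format: transient reporter transfection of HepG2, 24 h treatment, total RNA isolation with DNase I step. Reporter abundance read by fluorescence after PCR and capillary separation; DMSO-normalised gain or loss fitting.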

The target in assay [3] is CCAAT/enhancer-binding protein beta (Homo sapiens) (UniProt P17676). Description: ATG_C_EBP_CIS: Attagene CIS-FACTORIAL HepG2 Assay for human CCAAT/Enhancer Binding Protein (C/EBP) beta (AID 2282927). To be noted: HepG2 Attagene cis-factorial transcription factor reporter; actives raise or lower the signal. A digest of the protocol: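 HepG2, transient MRTU transfection, 24 h treatment. RT-PCR plus CE fluorescence; DMSO negative control, bidirectional fit.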

The nature of assay [4]: ATG_CMV_CIS: Attagene CIS-FACTORIAL HepG2 Assay for human CMV (Internal Marker) (AID 2282928).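 Also: endpoint acts as a background internal control marker rather than a target.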 As to conditions: HepG2 CMV promoter reporter, transcription factor profiling; actives raise or lower the signal. A digest of the protocol: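 Reporter transcripts from transfected HepG2 cells are isolated after 24 h of chemical dosing, reverse-transcribed and amplified. Fragments labeled with 6-FAM are cut with HpaI and quantified by capillary electrophoresis; DMSO defines baseline.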

Assay [5] can be described thus: ATG_DR4_LXR_CIS: Attagene CIS-FACTORIAL HepG2 Assay for human Liver X Receptor (LXR), DR4 submotif (AID 2282929). As to conditions: HepG2 Attagene DR4 cis-reporter, mRNA transcription; actives raise or lower the signal. The method in brief:
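Fluorescence intensity of labelled reporter cDNA fragments, separated by capillary electrophoresis, gives the signal. HepG2 cells bearing cis-regulated reporter constructs were treated 24 h; activity fitted bidirectionally relative to DMSO negative control.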

The target in assay [6] is Aryl hydrocarbon receptor (Homo sapiens) (UniProt P35869). Nature of the assay: ATG_Ahr_CIS: Attagene CIS-FACTORIAL HepG2 Assay for human Aryl Hydrocarbon Receptor (Ahr) (AID 2282930). As to conditions: HepG2 AhR cis-factorial reporter transcription; actives raise or lower the signal. The method in brief:
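Endogenous factor activity is tracked through cis-promoter reporter units transfected into HepG2 cells. Transcript levels at 24 h are read by fluorescent RT-PCR and capillary electrophoresis, with activity in either direction scored relative to DMSO.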

Assay [7] is described as follows: ATG_AP_1_CIS: Attagene CIS-FACTORIAL HepG2 Assay for human Activator Protein 1 (AP-1) (AID 2282931). To be noted: HepG2 Attagene cis-factorial AP-1 reporter mRNA; actives raise or lower the signal. A digest of the protocol:
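Multiplexed HepG2 reporter assay, 24 h dosing. mRNA induction detected by RT-PCR plus capillary electrophoresis. Activity fitted in both directions against DMSO.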

Assay [8] can be described thus: ATG_AP_2_CIS: Attagene CIS-FACTORIAL HepG2 Assay for human Activator Protein 2 (AP-2) (AID 2282932). To be noted: HepG2 AP-2 cis-reporter, Attagene transcription factor profiling; actives raise or lower the signal. A digest of the protocol: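 Read-out: fluorescent reporter mRNA via RT-PCR and capillary electrophoresis, 24 h post-dose in transiently transfected HepG2. Endogenous factors drive cis-promoter reporters; gain or loss of signal fitted bidirectionally against DMSO.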

Assay [9] is described as follows: ATG_BRE_CIS: Attagene CIS-FACTORIAL HepG2 Assay for human Bone Morphogenetic Protein (BMP) Response Element (BRE) (AID 2282933). As to conditions: HepG2 BMP response element reporter, Attagene transcription factor profiling; actives raise or lower the signal. A digest of the protocol: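 Endogenous transcription factor activity at a BMP response element was monitored in transfected HepG2 cells 24 h after dosing. Fluorescent RT-PCR products were resolved by capillary electrophoresis, and activity was fitted in both directions versus DMSO.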

For assay [10], the target named is Retinoic acid receptor alpha (Homo sapiens) (UniProt P10276). Nature of the assay: ATG_DR5_RAR_CIS: Attagene CIS-FACTORIAL HepG2 Assay for human Retinoic Acid Receptor Alpha (RARE), DR5 submotif (AID 2282934). As to conditions: HepG2 Attagene cis-factorial RARE DR5 reporter, mRNA; actives raise or lower the signal. The method in brief:
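After 24 h of chemical exposure, transiently transfected HepG2 cells were lysed for total RNA; the DR5-regulated reporter transcript was quantified via RT-PCR and capillary electrophoresis, with activity fitted bidirectionally against DMSO.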

Assay [11] deals with Transcription factor E2F1 (Homo sapiens) (UniProt Q01094). Nature of the assay: ATG_E2F_CIS: Attagene CIS-FACTORIAL HepG2 Assay for human E2F Transcription Factor 1 (AID 2282935). As to conditions: HepG2 Attagene cis-reporter, E2F reporter RNA transcripts; actives raise or lower the signal. The method in brief:
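Transient MRTU transfection of HepG2; 24 h compound exposure; RNA → oligo(dT) RT → PCR → FAM label → HpaI cut → CE fluorescence. Gain/loss of signal fit against DMSO.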

A short description of assay [12]: ATG_E_Box_CIS: Attagene CIS-FACTORIAL HepG2 Assay for human Enhancer Box (E-box) (AID 2282936). To be noted: HepG2 E-box cis-reporter transcription, actives raise or lower the signal. The method in brief: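 Transiently transfected HepG2, endogenous TF-driven reporters, 24 h dosing. Readout: RT-PCR plus capillary electrophoresis of fluorescent reporter fragments. Gain or loss of signal fitted bidirectionally against DMSO baseline.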

The nature of assay [13]: ATG_M_61_CIS: Attagene CIS-FACTORIAL HepG2 Assay for M61 Transcription Factor (Internal Marker) (AID 2282937). As to conditions: HepG2 Attagene CIS-FACTORIAL M61 internal marker reporter; actives raise or lower the signal. A digest of the protocol: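 Endogenous transcription factor activity in HepG2 is read through transiently transfected cis-element reporter units. After 24 h dosing, RNA undergoes reverse transcription, PCR and primer extension with 6-FAM before capillary electrophoresis; DMSO-referenced bidirectional fit.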

Assay [14] can be described thus: ATG_EGR_CIS: Attagene CIS-FACTORIAL HepG2 Assay for human Early Growth Response 1 (EGR1) (AID 2282938). To be noted: HepG2 Attagene CIS-FACTORIAL EGR reporter mRNA; actives raise or lower the signal. The method in brief:
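Activity is taken as induction or loss of reporter mRNA versus DMSO, fitted bidirectionally. Transcripts from cis-regulated reporter units in transiently transfected HepG2 were measured after 24 h by RT-PCR with capillary electrophoresis.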

Assay [15] is described as follows: ATG_M_19_CIS: Attagene CIS-FACTORIAL HepG2 Assay for M19 Transcription Factor (Internal Marker) (AID 2282939). As to conditions: HepG2 Attagene CIS-FACTORIAL M19 internal marker reporter; actives raise or lower the signal. A digest of the protocol:
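Background-control endpoint from a multiplexed HepG2 reporter panel. Cells carrying cis-regulated reporter constructs are treated 24 h, then reporter transcripts are amplified, fluorescently labelled and sized by capillary electrophoresis. DMSO defines baseline.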

Assay [16] can be described thus: ATG_ERE_CIS: Attagene CIS-FACTORIAL HepG2 Assay for Estrogen Response Element (ERE) (AID 2282940). To be noted: HepG2 ERE cis-reporter, Attagene RNA transcript; actives raise or lower the signal. A digest of the protocol: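 Cells used were human hepatoma HepG2, transfected with multiple reporter transcription units under cis-regulatory promoters. Reporter mRNA, read 24 h post-dosing via fluorescent RT-PCR products on capillary electrophoresis, was fitted bidirectionally relative to DMSO.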

Assay [17] deals with Hepatocyte nuclear factor 3-beta (Homo sapiens) (UniProt Q9Y261). Description: ATG_FoxA2_CIS: Attagene CIS-FACTORIAL HepG2 Assay for human Forkhead box A2 (FOXA2) (AID 2282942). As to conditions: HepG2 cis-reporter transcription factor activity, 24 h; actives raise or lower the signal. The method in brief:
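Reporter transcript induction is measured by fluorescence after capillary electrophoresis of RT-PCR products from HepG2 cells exposed 24 h. Cis-regulated reporter units report endogenous factor activity; curves fitted both directions against DMSO.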

Assay [18] can be described thus: ATG_FoxO_CIS: Attagene CIS-FACTORIAL HepG2 Assay for human Forkhead box O (FoxO) (AID 2282943). As to conditions: HepG2 Attagene cis-reporter, FoxO element, mRNA; actives raise or lower the signal. The method in brief:
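Transfected HepG2 reporter cells exposed to test chemical for 24 h; reporter RNA measured by reverse transcription, PCR and fluorescent capillary electrophoresis; curves fitted for increases and decreases against DMSO.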

A short description of assay [19]: ATG_GATA_CIS: Attagene CIS-FACTORIAL HepG2 Assay for human GATA Binding Protein (AID 2282944). As to conditions: HepG2 GATA cis-element reporter, Attagene multiplex mRNA; actives raise or lower the signal. A digest of the protocol: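 Endogenous transcription factor activity was captured through cis-promoter-driven reporters in transfected HepG2 cells. After 24 h exposure, reporter transcripts were quantified by RT-PCR with fluorescent capillary electrophoresis, and responses fitted both directions against DMSO.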

Assay [20] can be described thus: ATG_Ets_CIS: Attagene CIS-FACTORIAL HepG2 Assay for human Erythroblast Transformation Specific (ETS) (AID 2282941). To be noted: HepG2 ETS cis-reporter transcription, actives raise or lower the signal. The method in brief: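 Bidirectional fit versus DMSO of reporter mRNA signal, detected by RT-PCR and capillary electrophoresis in HepG2 cells transiently transfected with cis-element reporters and dosed 24 h.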

Retinoic acid receptor alpha (Homo sapiens), sequence (P10276 whole entry, looked up): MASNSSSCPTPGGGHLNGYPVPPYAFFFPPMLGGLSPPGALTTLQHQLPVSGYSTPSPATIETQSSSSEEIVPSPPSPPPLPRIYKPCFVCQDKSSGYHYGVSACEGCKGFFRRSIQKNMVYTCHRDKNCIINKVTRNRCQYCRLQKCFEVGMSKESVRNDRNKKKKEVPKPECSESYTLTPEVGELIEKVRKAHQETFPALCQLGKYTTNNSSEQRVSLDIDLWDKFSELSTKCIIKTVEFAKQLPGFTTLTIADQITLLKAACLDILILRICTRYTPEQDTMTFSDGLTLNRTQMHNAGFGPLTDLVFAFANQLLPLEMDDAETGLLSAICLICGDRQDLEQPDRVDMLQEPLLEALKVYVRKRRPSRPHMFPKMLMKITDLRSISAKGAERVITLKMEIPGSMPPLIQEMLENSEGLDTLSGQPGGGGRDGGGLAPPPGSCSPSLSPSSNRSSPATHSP
Aryl hydrocarbon receptor (Homo sapiens), sequence (P35869 whole entry, looked up): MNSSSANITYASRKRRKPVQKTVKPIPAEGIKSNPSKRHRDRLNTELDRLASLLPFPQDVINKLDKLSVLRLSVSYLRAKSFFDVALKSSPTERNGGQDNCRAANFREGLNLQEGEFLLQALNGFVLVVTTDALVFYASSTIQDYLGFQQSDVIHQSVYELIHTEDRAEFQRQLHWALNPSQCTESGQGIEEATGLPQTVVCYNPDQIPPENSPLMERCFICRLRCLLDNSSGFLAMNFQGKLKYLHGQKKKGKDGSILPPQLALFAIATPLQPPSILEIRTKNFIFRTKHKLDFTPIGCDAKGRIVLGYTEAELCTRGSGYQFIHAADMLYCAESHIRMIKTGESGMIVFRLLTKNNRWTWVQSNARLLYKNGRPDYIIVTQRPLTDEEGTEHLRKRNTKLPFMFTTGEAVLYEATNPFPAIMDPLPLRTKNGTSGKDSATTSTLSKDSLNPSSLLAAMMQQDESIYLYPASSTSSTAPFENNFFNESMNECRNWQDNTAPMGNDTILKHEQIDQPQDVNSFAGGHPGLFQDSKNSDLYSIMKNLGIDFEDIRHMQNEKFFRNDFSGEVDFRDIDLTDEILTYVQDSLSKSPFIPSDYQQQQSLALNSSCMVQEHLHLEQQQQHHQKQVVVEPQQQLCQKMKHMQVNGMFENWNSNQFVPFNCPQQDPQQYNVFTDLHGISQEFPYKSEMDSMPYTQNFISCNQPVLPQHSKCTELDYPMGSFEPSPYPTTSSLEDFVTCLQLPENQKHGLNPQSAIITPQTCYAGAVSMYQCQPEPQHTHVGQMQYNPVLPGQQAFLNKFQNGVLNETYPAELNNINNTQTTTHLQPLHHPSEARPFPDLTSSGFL
CCAAT/enhancer-binding protein beta (Homo sapiens), sequence (P17676 whole entry, looked up): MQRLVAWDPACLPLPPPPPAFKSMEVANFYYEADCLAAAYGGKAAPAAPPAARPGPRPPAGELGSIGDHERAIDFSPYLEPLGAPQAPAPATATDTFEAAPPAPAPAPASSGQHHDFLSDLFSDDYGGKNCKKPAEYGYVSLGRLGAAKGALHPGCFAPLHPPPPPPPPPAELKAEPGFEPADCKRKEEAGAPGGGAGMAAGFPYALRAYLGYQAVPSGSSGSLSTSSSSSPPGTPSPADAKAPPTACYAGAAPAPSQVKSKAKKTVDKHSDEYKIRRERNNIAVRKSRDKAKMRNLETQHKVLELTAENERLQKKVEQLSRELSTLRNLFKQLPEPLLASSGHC
Hepatocyte nuclear factor 3-beta (Homo sapiens), sequence (Q9Y261 whole entry, looked up): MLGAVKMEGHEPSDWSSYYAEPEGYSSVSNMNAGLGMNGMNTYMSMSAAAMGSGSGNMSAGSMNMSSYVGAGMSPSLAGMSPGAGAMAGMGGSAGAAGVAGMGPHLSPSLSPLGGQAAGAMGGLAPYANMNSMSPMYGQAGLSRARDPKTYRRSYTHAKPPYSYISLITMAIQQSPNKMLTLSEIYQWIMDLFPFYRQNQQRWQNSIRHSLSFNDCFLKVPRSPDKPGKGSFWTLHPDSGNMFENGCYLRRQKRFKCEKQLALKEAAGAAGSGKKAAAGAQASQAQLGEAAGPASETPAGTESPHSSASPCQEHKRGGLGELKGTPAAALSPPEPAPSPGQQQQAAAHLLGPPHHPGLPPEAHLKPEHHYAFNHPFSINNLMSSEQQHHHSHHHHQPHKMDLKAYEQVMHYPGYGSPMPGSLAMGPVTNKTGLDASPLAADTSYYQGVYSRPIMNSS
Transcription factor E2F1 (Homo sapiens), sequence (Q01094 whole entry, looked up): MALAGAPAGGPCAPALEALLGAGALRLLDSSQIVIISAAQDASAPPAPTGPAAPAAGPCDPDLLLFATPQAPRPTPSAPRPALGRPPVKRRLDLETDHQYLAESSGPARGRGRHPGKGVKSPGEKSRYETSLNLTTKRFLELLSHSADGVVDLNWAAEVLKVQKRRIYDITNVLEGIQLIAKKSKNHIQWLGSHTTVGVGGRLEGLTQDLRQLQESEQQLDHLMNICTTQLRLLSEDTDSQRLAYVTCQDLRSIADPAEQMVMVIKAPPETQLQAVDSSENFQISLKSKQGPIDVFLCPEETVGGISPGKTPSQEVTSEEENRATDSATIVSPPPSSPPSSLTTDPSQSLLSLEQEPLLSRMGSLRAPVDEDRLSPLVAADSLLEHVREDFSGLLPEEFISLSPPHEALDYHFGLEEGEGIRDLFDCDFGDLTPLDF

Regarding `c1ccc2cnccc2c1`, the call in [1], in assay [2], in [3], in assay [4], in assay [5] and in [7] was inactive. For the same molecule, the call in assay [8], in assay [9], in assay [10], in assay [11], in assay [12] and in [13] was inactive. Besides, the molecule was classed as inactive in [14], in assay [15], in assay [16], in [17], in assay [18] and in assay [19]. Moreover, in [6], the AC50 was 61.1 µM (active).

As to `CC12CCC(CC1)C(C)(C)O2`, the result in assay [1], in assay [2], in [3], in [4], in assay [5] and in [6] was inactive. Further, the molecule was called inactive in assay [7], in assay [8], in assay [9], in assay [10], in assay [11] and in [12]. Moreover, the result in assay [13], in assay [14], in assay [15], in [20], in assay [17] and in [18] was inactive. The molecule was classed as inactive in [19].

In the case of `CC(C)CO`, the call in [1], in [2], in [3], in [4], in [5] and in [6] was inactive. Moreover, the outcome in assay [7], in assay [8], in assay [9], in assay [10], in assay [11] and in assay [12] was inactive. In addition, the molecule was called inactive in [13], in [14], in assay [15], in assay [16], in assay [20] and in assay [17]. Moreover, the molecule was called inactive in [19].

On to `O=C(O)CCC(=O)O`, for which the outcome in assay [1], in [2], in [3], in assay [4], in [5] and in assay [6] was inactive. Also, the outcome in assay [7], in assay [8], in [9], in [10], in assay [11] and in [12] was inactive. In addition, the outcome in [13], in [14], in assay [15], in assay [16], in assay [17] and in assay [18] was inactive. Moreover, the molecule was called inactive in assay [19].
